E-sel TNF inh = E-selectin induction blockers in HUVEC – imaging, immunofluorescence, high content, primary screen | HUVEC TNFa-induced E-selectin immunofluorescence | inhibition, % at 2 µM | 0.71% of 120,000 active | AID 1246, 2008;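 active = inhibition above the batch mean plus 3 SD, and confirmed as a hit on visual image review, cut at about 43% in these data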
VCAM1 TNFa inh = inhibitors of TNFa-induced VCAM1 expression, primary screen, imaging, HUVEC, TNFa stimulus, immunofluorescence. HUVEC TNFa-induced VCAM-1 immunofluorescence, high-content imaging. inhibition, % at 2 µM. 0.48% of 95,000 active. AID 802, 2007;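 active = inhibition above the batch mean plus 3 SD, with images confirmed as a hit by eye, cut at about 37% in these data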
IL1B NFkB pot = enhancers of NFkB p65 translocation in HUVEC – imaging, IL-1B stimulus, high-content imaging, primary screen. HUVEC IL-1B NFkB p65 nuclear translocation imaging. activation, % at 2 µM. 0.3% of 94,000 active. AID 819, 2007;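 active = activation above 40%, about the mean plus 3 SD, also judged a hit on visual image review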;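 also: percent activation is computed from the nuclear over cytoplasmic p65 intensity ratio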
IL1B cytotox = cytotoxicity in IL-1B stimulated HUVEC, primary screen, cytotoxicity control for IL-1B NFkB translocation project, imaging, Hoechst nuclear count, IL-1B stimulus; HUVEC cell count loss; cell count reduction, % at 2 µM; 0.41% of 94,000 active;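 active = cell count reduction more than 3 SD above the screen-wide mean, cut at about 70% in these data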
IL1B NFkB inh = inhibitors of IL-1B driven NFkB p65 nuclear import, primary screen, imaging, HUVEC, IL-1B stimulus, high-content imaging; HUVEC IL-1B NFkB p65 nuclear translocation imaging; inhibition, % at 2 µM; 0.43% of 94,000 active;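 active = inhibition above about 30% together with a positive call from visual inspection of the well image, limit read from the data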;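 also: nuclear over cytoplasmic p65 intensity ratio measured by imaging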
HUVEC tox TNFa = cytotoxicity in TNFa-stimulated HUVEC, primary screen, cytotoxicity control for VCAM1 expression modulator project, imaging, Hoechst nuclei count | cell count reduction, % at 2 µM | 0.17% of 93,000 active | AID 848, 2007 | HUVEC TNFalpha-stimulated, Hoechst cell count;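 active = cell count reduction exceeding the screen mean by over 5 SD, scaled to untreated wells per plate, cut at about 78% in these data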;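 also: cells counted after 24 h of TNF alpha exposure following the 1 h pretreatment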
Numbers stand for hits; n = inactive; x = no result shown. This is a sample that favours compounds with a hit; in the whole collection about 1.8% have one here.

SMILES | E-sel TNF inh | VCAM1 TNFa inh | IL1B NFkB pot | IL1B cytotox | IL1B NFkB inh | HUVEC tox TNFa
CCOc1ccccc1C(=O)N1CCN(c2cccc(Cl)c2)CC1 | n | 84 | n | n | n | n
C=CCN1C(c2ccc(Br)cc2)=CS/C1=C(/C#N)c1nnc(N2CCOCC2)n1-c1ccccc1 | n | x | x | x | x | x
CCCCN(C(=O)c1cc(OC)c(OC)c(OC)c1)C1=CC2CCC(C1)N2C (centres undefined) | 98 | n | n | n | n | n
O=S(=O)(C/C(=C/CO)S(=O)(=O)c1ccccc1)c1ccccc1 | 100 | 86 | n | n | 51 | n
COc1cc(OC)cc(OCC(O)Cn2ccnc2)c1 (centres undefined) | n | x | x | x | x | x
Cn1cc(-c2nnnn2-c2cccc(C(F)(F)F)c2)c(C(F)(F)F)n1 | n | n | n | n | n | n
O=C(CSCc1ccc(F)cc1)N1CCOCC1 | n | n | n | n | n | n
Oc1ccccc1Nc1nc(NCC2CCCO2)c2ccccc2n1 (centres undefined) | 65 | n | n | n | n | n
Cn1c(COc2ccc3ccccc3c2)nnc1SCC(N)=O | x | n | n | n | n | n
CCOc1ccccc1N1CCN(C(=O)c2cccc(-c3ccc(O)cc3)c2)CC1 | n | 44 | n | n | n | n
COc1cc(C(=O)N(CCc2ccccc2)C2=CC3CCC(C2)N3C)cc(OC)c1OC (centres undefined) | n | n | n | n | n | n
O=C(CSCc1ccc(Br)cc1)N1CCOCC1 | n | n | 42 | n | n | n
Cc1cc(C(=O)O)c(CSCc2cc(C(=O)O)oc2C)o1 | n | n | n | n | n | n
O=C1CC(c2ccc(F)cc2)Cc2nc(NCC3CCCO3)ncc21 (centres undefined) | n | n | n | n | 48 | n
Cc1nnc2n(C3CCCCC3)c(=O)c3c4c(sc3n12)COC(C)(C)C4 | x | n | n | n | n | 94
Cc1ccc(C(=O)Nc2nc(C)c(C(=O)Nc3ccc4c(c3)CCC4)s2)cc1 | n | x | x | x | x | x
CCOc1ccccc1NC(=O)Cn1c(=O)n(-c2ccc(OC)cc2OC)c(=O)c2c(C)c(C(=O)N(CC)CC)sc21 | n | x | x | x | x | x
COc1cc(-c2nnc(COc3ccc4ccccc4c3)o2)cc(OC)c1OC | 100 | n | n | n | n | n
C=CCN1C(c2cccc(C(F)(F)F)c2)=CS/C1=C(/C#N)c1nnc(N2CCOCC2)n1-c1ccccc1 | 72 | x | x | x | x | x
Cn1c(COc2ccc3ccccc3c2)nnc1SCC(=O)OC1CCCCC1 | n | n | 41 | n | n | n
C=CCN1C(c2ccccc2)=CS/C1=C(\C#N)c1nnc2n1CCCCC2 | 63 | x | x | x | x | x
CCCn1cnc2c(sc3nc4c(cc32)CSC(C)(C)C4)c1=O | n | n | n | n | n | 86
Cc1cccc2cc(C#N)c(SCCN3CCCCC3)nc12 | n | n | n | 84 | 97 | n
CCC1=NC(c2ccccc2Cl)N(O)C1(C)C (centres undefined) | n | 59 | n | n | n | n
Cc1ccc(NC(=O)/C(=C\c2ccccc2)NC(=O)/C=C/c2ccccc2)cc1 | n | n | n | n | n | n
SMILES | E-sel TNF inh | VCAM1 TNFa inh | IL1B NFkB pot | IL1B cytotox | IL1B NFkB inh | HUVEC tox TNFa
CCOc1ccc(C=O)cc1CN1CCCCC1 | n | 95 | n | n | n | 84
O=c1ncn(-c2ccccc2C(F)(F)F)c2ncccc12 | n | x | x | x | x | x
O=c1ncn(-c2ccccc2F)c2ncccc12 | 67 | n | n | n | n | n
CCc1nnc(NC(=O)C2c3ccccc3Oc3ccccc32)s1 | n | n | n | n | n | n
COC(=O)c1sc(NC(=O)C2CCCO2)c(C(=O)OC)c1C (centres undefined) | n | x | n | n | n | x
CC1(C)Cc2nc3sc4c(=O)n(Cc5ccccc5)cnc4c3cc2CS1 | n | x | x | x | x | x
CC(C)CC(=O)n1sc(NC(=O)c2ccccc2)nc1=O | 100 | n | n | n | n | n
CCOc1ccccc1N1CCN(C(=O)c2ccncc2)CC1 | n | n | n | n | n | n
CCC1=NC(c2ccc(OC)cc2OC)N(O)C1(C)C (centres undefined) | n | n | n | n | n | n
CCOC(=O)c1c(NC(=O)C2CCCO2)sc(C(=O)OC(C)(C)C)c1C (centres undefined) | n | n | n | n | 99 | n
Cc1cccc2cc(C#N)c(N3CCN(C)CC3)nc12 | x | n | n | n | n | n
O=C(CSc1nnc(-c2ccccc2)o1)OCc1ccccc1 | n | n | 69 | n | n | n
COC(=O)c1sccc1N/N=C/c1cccc(Oc2ccccc2)c1 | n | x | x | x | x | x
O=C(Nc1nccs1)c1cccc(N2C(=O)c3cccc4c([N+](=O)[O-])ccc(c34)C2=O)c1 | n | 62 | n | n | n | n
CCOc1ccc(C2=CS/C(=C(\C#N)c3nnc4n3CCCCC4)N2CC)cc1 | n | n | n | n | n | n
Cc1cc(C)c2nc(N3CCC(C(=O)NCCCN4CC(C)CC(C)C4)CC3)sc2c1 (centres undefined) | n | x | x | x | x | x

Source: PubChem
